Screening data (PubChem)
PglD DTNB – inhibitors of Campylobacter jejuni PglD acetyltransferase | purified PglD enzyme, DTNB colorimetric CoA detection | 360,000 compounds, 0.098% hits | inhibition, % at 12.5 µM; in the data active means inhibition above about 16%, passing the limit was not always enough; inconclusive means no clear call, values can overlap the other calls
Rtt109 HAT inh – C. albicans Rtt109 histone acetyltransferase inhibition | 330,000 compounds, 0.16% hits | inhibition, % at 34.9 µM | purified Rtt109/Vps75, ThioGlo CoA-SH fluorescence, 4 h;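 active means inhibition of at least 50% in every replicate; inconclusive means best replicate reaches 50% inhibition but some replicates fall short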
Target sequence (Q5AAJ8 whole entry, looked up): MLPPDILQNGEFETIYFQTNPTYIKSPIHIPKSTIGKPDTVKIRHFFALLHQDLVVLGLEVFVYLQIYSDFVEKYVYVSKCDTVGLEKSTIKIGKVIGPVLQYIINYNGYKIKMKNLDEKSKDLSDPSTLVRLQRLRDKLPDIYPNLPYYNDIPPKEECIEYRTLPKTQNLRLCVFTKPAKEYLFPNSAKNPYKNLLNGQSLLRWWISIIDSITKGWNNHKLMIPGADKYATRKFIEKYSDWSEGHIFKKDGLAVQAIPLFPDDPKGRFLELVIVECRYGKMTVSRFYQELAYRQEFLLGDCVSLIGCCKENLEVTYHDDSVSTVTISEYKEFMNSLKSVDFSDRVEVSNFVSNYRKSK
DENV2 CPE – protects cells from dengue virus 2 cytopathic effect. DENV2-infected cells, cytopathic effect rescue, plate reader. CPE inhibition, % at 9.99 µM. 350,000 compounds, 1.7% hits; in the data active means CPE inhibition above about 20%, passing the limit was not always enough; inconclusive means no clear call, values can overlap the other calls; tested in BHK-21 cells;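 further: 0% = median of neutral control wells and 100% = median of positive control wells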
N-glyco inh – N-linked glycosylation inhibition. D54 ERlucT glycosylation luciferase reporter, 24 h; percent of 100 nM tunicamycin response. reporter increase, % at 12.5 µM. 360,000 compounds, 0.23% hits;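 active means mean luciferase reporter signal, scaled so untreated is 0 and the glycosylation-blocking control 100, at or above a set limit in every replicate; inconclusive means mean reaches the limit but not every replicate does; inactive means mean below the limit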;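 further: luciferase carries N-glycosylation sites so blocking glycosylation raises the light; 0% = median of neutral control wells and 100% = median of 100 nM tunicamycin wells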
Numbers without * were called inactive; u = inconclusive; x = no result shown. This is one part of a sample in which hits are shown more often than they occur.

SMILES	PglD DTNB	Rtt109 HAT inh	DENV2 CPE	N-glyco inh
N#C[C@H]1[C@H](c2ccc(C#Cc3ccccc3F)cc2)[C@H](CO)N1C(=O)C1CC1	-0.8	x	30.2*	x
COc1ccccc1CNC(=O)C[C@@H]1C=C[C@@H](NC(C)=O)[C@H](CO)O1	3.3	x	1.5	x
O=C(CCN1CCc2ccccc2C(c2ccccc2)C1)c1ccc2c(c1)OCCO2 (stereo not drawn)	x	14.0	x	1.8
CCOC(=O)Cc1csc(N/N=C/c2cccc([N+](=O)[O-])c2)n1	0.0	1.8	29.2*	0.8
CNc1cncc(-c2cccc(C(C)=O)c2)n1	2.6	x	31.3*	-4.3
C[C@H](NC(=O)c1nc[nH]c1C(=O)N(C)Cc1ccccc1)c1ccccc1	1.9	10.5	2.0	-0.8
COc1ccc(NC(=O)Nc2ccc3c(c2)C(=O)N([C@@H](C)CO)C[C@H](C)[C@@H](CN(C)C(=O)C2CCCCC2)OCCCC[C@H](C)O3)cc1	-5.6	x	39.4*	x
O=C(Nc1cccnc1Cl)c1cc([N+](=O)[O-])ccc1Cl	2.7	2.4	x	-0.2
CCOC(=O)c1cnc2c(C)cc(C)cc2c1NCCCN1CCOCC1	-0.8	3.6	12.5	29.2*
C[C@H]1CN([C@@H](C)CO)C(=O)Cc2cc(NS(=O)(=O)c3cn(C)cn3)ccc2O[C@@H]1CN(C)Cc1ccc(-c2ccccc2)cc1	x	x	9.4	x
CCC(=O)N1C[C@@H]2[C@H](c3ccccc31)[C@H](CO)N2Cc1ccccc1OC	3.3	x	35.1*	x
C[C@@H]1CCCCO[C@@H](CN(C)Cc2ccc(Cl)c(Cl)c2)[C@H](C)CN([C@H](C)CO)C(=O)c2cc(NC(=O)C3CCCCC3)ccc2O1	0.5	x	-4.2	x
CC1=CC(=O)C2=C(C)CCC3C(C)C(=O)OC3C12 (stereo not drawn)	-2.0	x	21.6*	-3.9
C[C@H]1CN([C@@H](C)CO)C(=O)Cc2cc(NC(=O)Nc3ccc4c(c3)OCO4)ccc2O[C@H]1CN(C)Cc1ccccc1	3.1	x	46.1*	x
CN(C)C(=O)c1ccc(-c2ccc([C@@H]3[C@@H](CO)N(C(=O)C4CCCC4)[C@H]3C#N)cc2)cc1	6.4	x	29.0*	x
COc1cccc(-c2cnc3c(c2)C(=O)N([C@@H](C)CO)C[C@H](C)[C@@H](CN(C)Cc2ccncc2)O3)c1	0.0	x	-1.0	x
Cc1ccc(S(=O)(=O)Nc2ccc3c(c2)CC(=O)N([C@@H](C)CO)C[C@@H](C)[C@H](CN(C)Cc2ccc(Oc4ccccc4)cc2)O3)cc1	2.8	x	-26.2	x
C[C@H]1CN([C@@H](C)CO)C(=O)c2cccc(NC(=O)NC3CCCCC3)c2O[C@@H]1CN(C)S(=O)(=O)c1ccc(Cl)cc1	-0.2	x	26.8*	x
c1ccc(Nc2c(-c3ccco3)nc3ccccn23)cc1	-8.3	3.7	x	0.2
C[C@@H]1CN([C@@H](C)CO)C(=O)Cc2cc(N(C)C)ccc2O[C@H]1CN(C)C(=O)Nc1ccc2c(c1)OCO2	-0.7	x	30.0*	x
COc1ccc(S(=O)(=O)Nc2ccc3c(c2)CC(=O)N([C@H](C)CO)C[C@@H](C)[C@H](CN(C)S(=O)(=O)c2ccc(F)cc2)O3)cc1	1.5	x	43.3*	x
CO[C@@H](CN(C)Cc1ccc2c(c1)OCO2)[C@H](C)CN(C(=O)Nc1ccc(F)cc1)[C@@H](C)CO	-1.1	x	-1.2	x
COc1ccc(C(C)=O)cc1Cn1c(C)c(C(=O)NCCC#N)sc1=O	-1.0	x	71.4*	-2.9
O=C(C[C@H]1CC[C@@H]2[C@H](COC[C@H](O)CN2S(=O)(=O)c2ccc(F)cc2)O1)NCc1ccc(Cl)c(Cl)c1	0.2	x	-4.2	x
COc1ccc(NC(=O)C(OC(=O)c2cnc(C)cn2)c2ccccc2)cc1Cl (stereo not drawn)	x	9.1	74.5*	2.6
SMILES	PglD DTNB	Rtt109 HAT inh	DENV2 CPE	N-glyco inh
Cc1noc(C)c1S(=O)(=O)Nc1ccc2c(c1)C(=O)N([C@@H](C)CO)C[C@@H](C)[C@@H](CN(C)C(=O)Nc1ccccc1)OCCCC[C@H](C)O2	6.5	x	4.9	x
COc1ccc(NC(=O)N(C)C[C@@H]2Oc3ccc(NC(=O)Cc4ccccc4)cc3CC(=O)N([C@H](C)CO)C[C@H]2C)cc1	-1.1	x	0.2	x
O=C(Nc1ccc(S(=O)(=O)Nc2ncccn2)cc1)c1cccc([N+](=O)[O-])c1	-6.2	x	71.1*	-1.6
COc1ccc(NC(=O)N(C)C[C@@H]2Oc3ccc(NC(=O)c4ccncc4)cc3CC(=O)N([C@@H](C)CO)C[C@H]2C)cc1	-4.8	x	15.3	x
CCCN1[C@@H]2c3ccc(-c4ccc(F)cc4)c(=O)n3C[C@H]1[C@H](CO)[C@H]2C(=O)NCCc1cn(C)cn1	1.7	x	9.6	x
CCCCN(C(=O)c1ccc(COc2ccccc2)o1)c1c(N)n(CC(C)C)c(=O)[nH]c1=O	2.7	-2.1	u	-0.8
O=C(NCC[C@@H]1CC[C@@H](NC(=O)C2CCOCC2)[C@@H](CO)O1)Nc1ccc(Cl)cc1	3.9	x	37.6*	x
O=C(N[C@H]1CC[C@@H](CCNC(=O)C2CCC2)O[C@@H]1CO)c1ccccn1	-2.9	x	8.8	x
COc1cc(C(=O)OCCCc2cc3ccccc3c(=O)o2)cc(OC)c1OC	-0.7	0.6	u	0.3
COc1ccc(S(=O)(=O)N(C)C[C@@H]2Oc3ccc(NS(=O)(=O)c4ccc(F)cc4)cc3C(=O)N([C@H](C)CO)C[C@H]2C)cc1	-1.7	x	6.7	x
OC[C@H]1[C@H](c2ccc(-c3cccc(F)c3)cc2)[C@H]2CN(Cc3cncnc3)CCCCN21	-8.4	x	u	x
CCCCN1C(=O)c2ccc(C(=O)Nc3cccc(C)c3C)cc2C1=O	-5.8	-9.5	x	0.2
CO[C@H]1CN(C)C(=O)c2cc(NS(=O)(=O)c3ccc(-c4ccccc4)cc3)ccc2OC[C@H](C)NC[C@H]1C	-0.3	x	-6.6	x
O=C(C[C@H]1CC[C@H]2[C@@H](COC[C@H](O)CN2Cc2cocn2)O1)NCc1cccc(F)c1	-1.6	x	-8.4	x
CC(=O)NCc1ccc(C(=O)COC(=O)COc2ccc(Cl)c(C)c2)s1	1.6	2.0	65.0*	3.4
C[C@H](CO)N1C[C@H](C)[C@@H](CN(C)C(=O)Nc2ccc3c(c2)OCO3)Oc2ccc(NS(C)(=O)=O)cc2CC1=O	5.3	x	30.6*	x
COc1ccc(N2CCN(Cc3nc4c(c(=O)[nH]c(=O)n4C)n3CCCc3ccccc3)CC2)cc1	-1.8	8.3	x	2.3
COc1ccc2c3c([nH]c2c1)[C@H](CO)N(C(=O)C1CCCCC1)CC31CCN(C(=O)NC(C)C)CC1	x	x	29.4*	x
C[C@H](CO)N1C[C@H](C)[C@H](CN(C)Cc2ccc(Cl)c(Cl)c2)Oc2c(NC(=O)CCCCCC(=O)Nc3ccccc3N)cccc2C1=O	x	x	0.6	x
C[C@H]1CN([C@@H](C)CO)C(=O)Cc2cc(NC(=O)Nc3cccc4ccccc34)ccc2O[C@H]1CN(C)Cc1ccc(C(=O)O)cc1	-4.3	x	5.4	x
O=C(/C=C/Sc1ccccc1)c1ccc(Cl)cc1	x	-1.3	x	43.8*
COc1ccc2c3c(n(C)c2c1)[C@@H](CO)N(C(=O)Nc1ccc(F)cc1)CC31CCN(C(=O)Cc2ccncc2)CC1	x	x	40.0*	x
Cc1ccccc1S(=O)(=O)N1[C@H](C#N)[C@H](c2ccc(-c3ccccc3)cc2)[C@@H]1CO	5.7	x	4.3	x
O=C(Nc1ccccc1)N1C[C@@H]2[C@H](c3ccccc31)[C@@H](CO)N2Cc1ccccc1	2.5	x	45.3*	x
C[C@H](CO)N1C[C@H](C)[C@H](CN(C)C(=O)Nc2cccc3ccccc23)OCCCC[C@H](C)Oc2ccc(NS(=O)(=O)c3cn(C)cn3)cc2C1=O	-1.5	x	103.0*	x
Cc1noc(C)c1S(=O)(=O)Nc1ccc2c(c1)C(=O)N([C@@H](C)CO)C[C@H](C)[C@@H](CN(C)C(=O)Nc1ccccc1)O2	-4.7	x	21.3*	x
CN(C)CCNc1nc2sc3c(c2c(=O)n1-c1ccccc1)CCCCC3	-2.7	5.1	4.3	3.9
O=C(NCc1ccccc1C(F)(F)F)C1CC(c2ccccc2C(F)(F)F)=NO1 (stereo not drawn)	-0.6	-0.1	x	-3.0
